# From PubChem BioAssay (NCATS)
# Unmarked numbers belong to inactive results. Records with an inconclusive call do not appear. Where a call stands in place of a potency, no number is given. Calls of active or inactive are those of the source. Unless noted, calls follow the shape of the dose curve; as a rule, active = well fitted curve in the direction sought with a large enough effect; inconclusive = small, poorly fitted or top-dose-only effect, or another doubt; inactive = no such curve, though single readings can be large; an effect the other way counts as inactive or inconclusive.
# What was measured:
# [1] = biological target: Rap guanine nucleotide exchange factor 3 (Homo sapiens) (UniProt O95398); test: Confirmatory qHTS for antagonist of cAMP-regulated guanine nucleotide exchange factor 3 (EPAC1) (AID 1645880); settings: EPAC1 Rap1B-BODIPY-GDP exchange, fluorescence; activity, negative = inhibition: at 115 µM (top of the series); also: nearly all actives have a fitted effect of over 55% in size; also: potency is read from the fitted curve at half-maximal effect
# Method in brief: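 Nucleotide exchange uses 100 nM EPAC1, 250 nM RAP1B-BODIPY-GDP and 50 uM GDP, with compounds in a concentration-titration series. After 5 min at room temperature, fluorescence (480 nm ex/540 nm em) is read every 5 min for 30 min. Data are normalized to control ATA and DMSO.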
# [2] = biological target: Rap guanine nucleotide exchange factor 4 (Homo sapiens) (UniProt Q8WZA2); test: Confirmatory qHTS for agonist of cAMP-regulated guanine nucleotide exchange factor 4 (EPAC2) (AID 1645884);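 also: nucleotide exchange releases bodipy-GDP from Rap1 and this lowers its fluorescence; nearly all actives have a fitted effect of over 65% in size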; also: potency is read from the fitted curve at half-maximal effect
# [3] = biological target: Rap guanine nucleotide exchange factor 4 (Homo sapiens) (UniProt Q8WZA2); test: Confirmatory qHTS for antagonist of cAMP-regulated guanine nucleotide exchange factor 4 (EPAC2) (AID 1645885); also: nearly all actives have a fitted effect of over 25% in size; also: potency is read from the fitted curve at half-maximal effect
# [4] = biological target: Rap guanine nucleotide exchange factor 3 (Homo sapiens) (UniProt O95398); test: Counterscreen qHTS for agonist of cAMP-regulated guanine nucleotide exchange factor 3 (EPAC1) (AID 1645889); also: nearly all actives have a fitted effect of over 40% in size; also: potency is read from the fitted curve at half-maximal effect
# Method in brief: (§1)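 Rap1B-BODIPY-GDP 250 nM + GDP 50 uM; cpds 7-pt, final 9.74 nM–152 uM (activator mode) or from 7.32 nM upwards (inhibitor mode); RT; FI 480/540 nm at 5 and 30 min, then ± cAMP, reread.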
# [5] = qHTS for Inhibitors of the vitamin D receptor (VDR): Hit Validation using a Texas Red Assay (AID 602201)
# Method in brief: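 After a 2-hour room-temperature incubation, polarization of Texas-Red emission was read (Ex 595 nm/Em 615 nm). Final mix contained 7 nM Texas Red, 1.5 uM VDR-LBD and LG19078.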
# [6] = biological target: Rap guanine nucleotide exchange factor 3 (Homo sapiens) (UniProt O95398); test: Counterscreen qHTS for antagonist of cAMP-regulated guanine nucleotide exchange factor 3 (EPAC1) (AID 1645888);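 also: fluorescence loss as bound BODIPY-GDP is released from Rap1B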
# Method in brief: as §1
# [7] = biological target: Tumor susceptibility gene 101 protein (Homo sapiens) (UniProt Q99816); test: qHTS Assay for Iinhibitors of HIV-1 Budding by Blocking the Interaction of PTAP/TSG101: Hit Validation (AID 651600); also: nearly all actives have a fitted effect of over 70% in size; also: potency is read from the fitted curve at half-maximal effect
# Method in brief: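 Measuring PTAP–Tsg101 interaction by FP: protein at 10 uM and fluorescent peptide at 50 nM (final), buffer 10 mM HEPES pH 7.5 with 0.15 M NaCl, 3 mM EDTA, 0.1 mM TCEP, 0.01% Tween 20; 20 min incubation, r.t.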
# [8] = AP1 Signaling Pathway (AID 357; active = well fitted curve in either direction with a large enough effect, not every such curve was filed as active;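 also: ME-180 reporter cells stimulated with EGF at its EC50 level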); settings: ME-180 AP-1-bla reporter, EGF-induced, beta-lactamase ratio, 5 h; at 7.69 µM (top of the series) unless noted
# Method in brief: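 AP-1-bla ME-180 cells, Opti-MEM + 0.5% dialyzed FBS, plated overnight 37 °C. Cpd titration + EC50 EGF, 5 h 37 °C. CCF4 2.5 h RT; ex 405, em 460/530 ratio → %activity, AC50.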
# [9] = biological target: Glucocorticoid receptor (Homo sapiens) (UniProt P04150); test: GR-GFP Redistribution (AID 450;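 active = compounds whose dose series gives a full or clear partial fitted curve of increased nuclear translocation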; also: potency is read from the fitted curve at half-maximal effect); settings: U2OS GR-GFP nuclear translocation, laser cytometry, 2 h
# [10] = qHTS Assay for Identification of Small Molecule Agonists for Hypoxia Response Element Signaling Pathway (AID 914; active = well fitted activation curve with a large enough effect in the signal ratio, with a control signal flat, not every such curve was filed as active; the % refers to the signal ratio; also: potency is read from the fitted curve at half-maximal effect); settings: ME-180 (cervical carcinoma) HRE-bla reporter, beta-lactamase ratio, CoCl2, 17 h; activation: stronger effect = higher value
# Method in brief: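 HRE-bla ME-180 cells, overnight plating in Opti-MEM with 0.5% dialyzed FBS; cpd titration + EC50 CoCl2, 17 h, 37 degrees Celsius; CCF4 2.5 h RT; 460/530 nm ratio; AC50.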
# Sequence of Tumor susceptibility gene 101 protein (Homo sapiens) (Q99816 whole entry, looked up): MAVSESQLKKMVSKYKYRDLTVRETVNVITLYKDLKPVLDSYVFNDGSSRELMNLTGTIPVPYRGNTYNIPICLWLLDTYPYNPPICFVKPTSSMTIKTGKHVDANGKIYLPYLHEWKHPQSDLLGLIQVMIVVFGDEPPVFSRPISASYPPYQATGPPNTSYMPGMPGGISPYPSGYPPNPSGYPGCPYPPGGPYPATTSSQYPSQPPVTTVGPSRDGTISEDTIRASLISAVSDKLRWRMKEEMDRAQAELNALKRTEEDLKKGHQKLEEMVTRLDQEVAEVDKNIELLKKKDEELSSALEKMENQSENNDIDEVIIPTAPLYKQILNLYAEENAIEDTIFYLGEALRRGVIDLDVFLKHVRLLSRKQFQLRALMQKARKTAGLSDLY
# Sequence of Rap guanine nucleotide exchange factor 4 (Homo sapiens) (Q8WZA2 whole entry, looked up): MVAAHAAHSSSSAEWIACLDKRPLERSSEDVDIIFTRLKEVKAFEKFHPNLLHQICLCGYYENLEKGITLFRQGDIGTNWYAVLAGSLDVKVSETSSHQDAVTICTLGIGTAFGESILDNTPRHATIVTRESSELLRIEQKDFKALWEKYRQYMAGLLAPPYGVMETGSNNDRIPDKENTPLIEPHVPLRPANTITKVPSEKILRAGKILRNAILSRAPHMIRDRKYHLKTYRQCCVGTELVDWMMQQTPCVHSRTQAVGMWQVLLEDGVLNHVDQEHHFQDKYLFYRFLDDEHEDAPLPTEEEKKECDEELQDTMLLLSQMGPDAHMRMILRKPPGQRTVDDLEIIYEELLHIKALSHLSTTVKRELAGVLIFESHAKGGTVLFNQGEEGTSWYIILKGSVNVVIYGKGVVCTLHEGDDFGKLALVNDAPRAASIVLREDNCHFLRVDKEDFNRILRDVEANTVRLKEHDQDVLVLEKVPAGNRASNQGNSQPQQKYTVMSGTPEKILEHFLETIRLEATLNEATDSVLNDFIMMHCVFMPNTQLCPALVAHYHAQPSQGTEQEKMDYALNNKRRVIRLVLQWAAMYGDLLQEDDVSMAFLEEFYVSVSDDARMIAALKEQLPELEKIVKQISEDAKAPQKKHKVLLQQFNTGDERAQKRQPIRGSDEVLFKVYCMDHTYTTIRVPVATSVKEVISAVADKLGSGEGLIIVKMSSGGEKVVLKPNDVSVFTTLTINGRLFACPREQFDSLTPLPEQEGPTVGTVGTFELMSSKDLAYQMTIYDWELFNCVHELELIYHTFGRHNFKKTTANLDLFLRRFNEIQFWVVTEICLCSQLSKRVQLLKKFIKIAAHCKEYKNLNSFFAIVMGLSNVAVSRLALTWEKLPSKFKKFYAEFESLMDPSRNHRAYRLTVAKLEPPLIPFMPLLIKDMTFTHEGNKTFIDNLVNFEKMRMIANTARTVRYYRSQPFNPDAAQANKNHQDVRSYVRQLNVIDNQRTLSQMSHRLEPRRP
# Sequence of Rap guanine nucleotide exchange factor 3 (Homo sapiens) (O95398 whole entry, looked up): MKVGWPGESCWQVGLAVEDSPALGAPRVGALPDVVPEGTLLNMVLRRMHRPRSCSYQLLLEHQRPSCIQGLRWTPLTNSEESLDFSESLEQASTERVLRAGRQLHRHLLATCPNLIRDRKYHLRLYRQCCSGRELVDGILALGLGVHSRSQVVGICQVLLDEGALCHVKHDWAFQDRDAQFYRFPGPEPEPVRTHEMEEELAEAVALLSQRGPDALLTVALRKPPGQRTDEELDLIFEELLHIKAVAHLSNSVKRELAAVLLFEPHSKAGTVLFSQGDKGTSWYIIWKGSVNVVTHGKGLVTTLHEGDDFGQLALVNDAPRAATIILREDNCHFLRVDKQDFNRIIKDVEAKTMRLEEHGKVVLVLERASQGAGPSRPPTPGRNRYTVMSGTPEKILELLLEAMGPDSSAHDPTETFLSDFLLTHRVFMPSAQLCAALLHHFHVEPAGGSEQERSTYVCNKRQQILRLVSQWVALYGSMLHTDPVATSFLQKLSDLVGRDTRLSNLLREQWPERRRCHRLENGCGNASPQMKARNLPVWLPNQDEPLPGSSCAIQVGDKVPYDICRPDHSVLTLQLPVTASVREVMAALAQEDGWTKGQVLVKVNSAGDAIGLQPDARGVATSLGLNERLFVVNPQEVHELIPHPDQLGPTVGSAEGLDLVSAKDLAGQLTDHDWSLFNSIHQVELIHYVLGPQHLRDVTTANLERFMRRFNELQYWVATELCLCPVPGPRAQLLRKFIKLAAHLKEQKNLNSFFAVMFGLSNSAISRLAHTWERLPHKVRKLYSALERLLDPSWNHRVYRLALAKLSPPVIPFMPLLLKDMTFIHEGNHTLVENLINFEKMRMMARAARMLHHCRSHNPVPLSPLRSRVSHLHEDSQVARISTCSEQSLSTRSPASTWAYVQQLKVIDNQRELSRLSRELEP
# Sequence of Glucocorticoid receptor (Homo sapiens) (P04150 whole entry, looked up): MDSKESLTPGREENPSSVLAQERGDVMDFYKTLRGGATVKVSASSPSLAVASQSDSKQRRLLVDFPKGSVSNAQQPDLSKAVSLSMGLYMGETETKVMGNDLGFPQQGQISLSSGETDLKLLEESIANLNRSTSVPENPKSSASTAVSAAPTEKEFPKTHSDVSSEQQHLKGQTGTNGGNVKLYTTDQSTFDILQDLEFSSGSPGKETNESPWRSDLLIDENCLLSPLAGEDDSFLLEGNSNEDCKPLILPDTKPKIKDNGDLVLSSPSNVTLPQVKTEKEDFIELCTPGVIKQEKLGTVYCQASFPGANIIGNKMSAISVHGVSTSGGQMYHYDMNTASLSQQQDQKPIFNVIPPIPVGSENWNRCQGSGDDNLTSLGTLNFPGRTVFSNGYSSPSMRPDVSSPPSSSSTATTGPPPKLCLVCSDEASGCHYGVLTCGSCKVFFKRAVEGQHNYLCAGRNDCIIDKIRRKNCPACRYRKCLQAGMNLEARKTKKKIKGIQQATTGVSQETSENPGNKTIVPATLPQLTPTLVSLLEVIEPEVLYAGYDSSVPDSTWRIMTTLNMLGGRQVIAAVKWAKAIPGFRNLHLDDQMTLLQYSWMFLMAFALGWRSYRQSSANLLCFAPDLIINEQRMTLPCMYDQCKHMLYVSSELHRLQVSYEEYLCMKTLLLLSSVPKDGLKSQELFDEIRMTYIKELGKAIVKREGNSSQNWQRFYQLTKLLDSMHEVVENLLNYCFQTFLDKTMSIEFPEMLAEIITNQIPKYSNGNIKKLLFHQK
structure (smiles),measurement,setting,value
Cc1cc(/C=C2\SC(=S)N(C)C2=O)c(C)n1-c1ccccc1O,Potency,[1],inactive
same,Potency,[2],100 µM (active)
same,Potency,[3],inactive
same,Potency,[4],89.1 µM (active)
COc1cc(/C=C2/C(=O)c3cccc([N+](=O)[O-])c3C2=O)c(Br)cc1O,Potency,[5],inactive
same,Potency,[1],23.9 µM (active)
same,Potency,[2],inactive
same,outcome,[3],inactive; activator; fitted 0.0301 uM [at 12.7 µM]
same,Potency,[6],inactive
same,Potency,[4],31.6 µM (active)
Cc1nc(Cl)c2c(n1)NC1=C(O2)C(=O)CCC1,Potency,[7],18.3 µM (active)
same,Potency,[1],inactive
same,activation,[2],"10.5% [at 17.1 µM, percent relative to cAMP agonist control]"
same,Potency,[3],inactive
same,"activity change, negative = inhibition",[6],20% [at 30.8 µM]
Cc1ccc2oc(=O)c(/C=C(\O)c3ccccc3)nc2c1,Potency,[7],inactive
same,Potency,[1],inactive
same,activation,[2],"10.1% [at 17.1 µM, percent relative to cAMP agonist control]"
same,Potency,[3],inactive
same,"activity change, negative = inhibition",[6],0.517% [at 30.8 µM]
same,activation,[4],12.5% [at 30.8 µM]
COc1cccc2c1C(=O)c1c(O)c3c(c(O)c1C2=O)CC(O)(C(C)=O)CC3OC1CC(N(C)C)C(O)C(C)O1 (configuration not stated),Potency,[7],9.19 µM (active)
same,Potency,[1],inactive
same,activation,[2],"10.6% [at 17.1 µM, percent relative to cAMP agonist control]"
same,Potency,[3],inactive
same,"activity change, negative = inhibition",[6],80.1% [at 30.8 µM]
Cc1ccccc1C(=O)Nc1ccc(C(=O)OCc2cc(=O)n3c4c(sc3n2)CCCC4)cc1,Potency,[1],inactive
same,Potency,[2],inactive
same,Potency,[3],inactive
same,Potency,[4],inactive
COc1ccccc1NC(=O)/C(C#N)=C/c1cc([N+](=O)[O-])ccc1N1CCCC1,Potency,[7],14.6 µM (active)
same,Potency,[1],inactive
same,Potency,[2],112 µM (active)
same,Potency,[3],75.7 µM (active)
same,Potency,[6],inactive
CCN(CC)c1ccc2cc(C(=O)Nc3ccccn3)c(=O)oc2c1,"activity change, negative = inhibition",[8],7.12% [at 17.2 µM]
same,Potency,[9],> 20.6 µM
same,Potency,[10],3.98 µM (active)
same,Potency,[1],inactive
same,Potency,[2],100 µM (active)
same,Potency,[3],inactive
same,Potency,[6],inactive
same,Potency,[4],inactive
N#CC(C#N)=C1C=C2C=C(N3CCCCCC3)CCC2CC1 (configuration not stated),Potency,[1],inactive
same,Potency,[3],inactive
COc1ccc(C(C#N)=Cc2ccccc2OC)cc1,Potency,[1],inactive
same,activation,[2],"-1.43% [at 17.1 µM, percent relative to cAMP agonist control]"
same,"activity change, negative = inhibition",[6],-8.61% [at 30.8 µM]
COc1ccc(/C=C2\C(=O)NC(=O)c3ccccc32)cc1OC,Potency,[1],inactive
same,Potency,[2],inactive
same,Potency,[6],inactive
C=Cc1ccc(CC2(C)C(=O)Nc3ccc(-c4cccnc4)cc32)cc1 (configuration not stated),Potency,[1],inactive
same,Potency,[3],inactive
same,Potency,[6],inactive
CC(C)CC(=NNC(=O)c1ccncc1)c1cc(Cl)ccc1O,Potency,[1],inactive
same,Potency,[2],100 µM (active)
same,Potency,[6],inactive
